Source: PubChem BioAssay (NCATS)
Records with an inconclusive call do not appear. Calls of active or inactive are those of the source. Unless noted, the call rests on the fitted dose curve; in most records, active means well fitted curve in either direction with a large enough effect (not every such curve was filed as active); inconclusive means small, poorly fitted or top-dose-only effect, or another doubt; inactive means flat fitted curve, though single readings scatter.

How the values were obtained:
[1] = AP1 Signaling Pathway (AID 357); settings: ME-180 AP-1-bla reporter, EGF-induced, beta-lactamase ratio, 5 h; at 7.69 µM (top of the series) unless noted;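 further: ME-180 reporter cells stimulated with EGF at its EC50 level; on the % scale 0 is the no-effect control and ±100 the full control effect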
Outline: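 Titration-series screen for positive or negative modulators of EC50 EGF-induced signaling in ME-180 cells carrying an AP-1-driven beta-lactamase reporter. After 5 hours at 37 degrees Celsius, CCF4 460nm/530nm emission ratio gave %Activity; AC50 values derived.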

[2] = biological target: Cytochrome P450 1A2 (Homo sapiens) (UniProt P05177); assay: p450-cyp1a2 (AID 410; calls by dose curve; further: potency means the concentration at half of the fitted maximal effect;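 on activity change, negative = inhibition: -100% = full effect of reference inhibitor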)
Outline: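 Human CYP1A2 (20nM) demethylated Luciferin-ME at its Km (100uM) in 100mM KPO4. After 10 min compound preincubation, NADPH regeneration ran the reaction 60 min at room temperature. Luciferin was read by luminescence, normalized to 57 uM furafylline.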

[3] = NFAT Signaling Pathway (AID 444); settings: Jurkat NFAT-bla M1, carbachol, beta-lactamase ratio, 5 h; at 7.69 µM (top of the series) unless noted;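 further: carbachol stimulus at about its EC50 of 1 µM final; on the % scale 0 is the no-effect control and ±100 the full control effect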
Outline: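 Jurkat cells with NFAT-driven β-lactamase reporter and co-expressed M1 receptor, stimulated with carbachol (final 1 uM, ~EC50), compound titration, 5 h at 37 °C. CCF4 loaded 1 h at RT; 460/530 nm ratio gave %activity and AC50.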

[4] = Stat Signaling Pathway (AID 446); settings: ME-180 (cervical carcinoma) SIE beta-lactamase reporter, IL-6 stimulated, 5 h; at 7.69 µM (top of the series) unless noted;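 further: ME-180 cervical cancer cells given 40 pM IL-6 alongside compound; SIE-controlled beta-lactamase reporter measured as 460/530 nm FRET emission ratio; on the % scale 0 is the no-effect control and ±100 the full control effect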
Outline: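 IL-6/STAT signaling read in ME-180 cells via an SIE beta-lactamase reporter. Stimulus was 40 pM IL-6 (its AC50) for 5 hrs, so both activation and inhibition register.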

[5] = biological target: Glucocorticoid receptor (Homo sapiens) (UniProt P04150); assay: GR-EFC Redistribution (AID 451; calls by dose curve; further: potency means the concentration at half of the fitted maximal effect); settings: CHO-K1 GR-EFC translocation, beta-gal luminescence, 2 h
Outline: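 CHO-K1 cells expressing nuclear EA and GR-ED fragments of b-gal; compounds titrated up to 46 uM final, 2 h at 37 C. GR nuclear translocation read as complemented b-gal luminescence after 1 h RT detection.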

[6] = biological target: Mitogen-activated protein kinase 10 (Mus musculus) (UniProt Q61831); assay: JNK3 AlphaScreen Assay (AID 530);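 further: kinase came from lysate of stimulated human HepG2 cells; signal reports phosphorylation of biotinylated GST-cJun 1-79 at Ser73 with 10 µM ATP; on the % scale 0 is the no-effect control and ±100 the full control effect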
Outline: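 qHTS format: compounds tested as titrations against IL-1beta/TNF-alpha-activated HepG2 lysate JNK3 with biotin-GST-cJun substrate and 10 uM ATP at room temperature. Loss of anti-phospho-cJun AlphaScreen signal indicates inhibition.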

[7] = biological target: 3',5'-cyclic-AMP phosphodiesterase 4B (Homo sapiens) (UniProt Q07343); assay: qHTS Assay for Inhibitors of PDE-IV (AID 607; active means well fitted activation curve with a large enough effect in the main read-out, with a control signal flat, not every such curve was filed as active; further: % of control where 0% means no effect)
Outline: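 Live HEK293 cells with a modified cyclic nucleotide-gated (CNG) channel report intracellular cAMP via membrane-potential dye fluorescence (ex 535/em 590 nm). Endogenous PDE-IV was targeted. Compounds were tested at up to 22.9 uM final; RO 20-1724 100 uM served as control.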

[8] = qHTS Assay for Lipid Storage Modulators (AID 1519; calls by dose curve); settings: Drosophila S3 cells, BODIPY lipid droplet/cell ratio, laser cytometry, cells loaded with oleic acid; for activity change, negative = inhibition: at 57.5 µM (top of the series)
Outline: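 Cells seeded at 5,000 per well were treated with compounds over a concentration series and loaded with oleic acid (400 uM, as added). Lipid droplet fluorescence (488 nm excitation, 500-530 nm channel) was read by laser-scanning cytometry and normalized to 20 uM Triacsin C.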

[9] = Primary qHTS for small molecule stabilizers of the endoplasmic reticulum resident proteome: Secreted ER Calcium Modulated Protein (SERCaMP) assay (AID 1508630; active means well fitted curve in the direction sought with a large enough effect; an effect the other way counts as inactive or inconclusive; further: on the % scale 0 is the no-effect control and ±100 the full control effect)
Outline: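 GLuc-SERCaMP-expressing SH-SY5Y cells, pretreated 16 h with compound, are challenged with thapsigargin to empty ER calcium stores; after 4 h, coelenterazine is added directly to the medium and luminescence is imaged.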

[10] = biological target: Lysosomal acid glucosylceramidase (Homo sapiens) (UniProt P04062); assay: Glucocerebrosidase-p2 (AID 348; in the data active means potency below about 10 µM; further: potency means the concentration at half of the fitted maximal effect); settings: purified GBA, blue fluorogenic substrate, 40 min
Outline: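 Compounds titrated from 0.6 nM upwards against 0.2 nM enzyme in pH 5.9 citric acid/KH2PO4, taurocholate, tween-20; blue fluorogenic substrate 80 uM, 40 min room temperature, stopped and read Ex 365/Em 440 for AC50.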

[11] = biological target: Cytochrome P450 3A4 (Homo sapiens) (UniProt P08684); assay: qHTS Assay for Activators of Cytochrome P450 3A4 (AID 885; active means well fitted curve in the direction sought with a large enough effect; an effect the other way counts as inactive or inconclusive; further: nearly all actives have a fitted effect of over 65% in size)
Outline: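 Quantitative HTS format: compounds preincubated with 20nM human CYP3A4 and Luciferin-PPXE substrate at KM, reaction started by NADPH regeneration, stopped after 60 min, luciferase luminescence read 20 min later.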

[12] = biological target: Glucocorticoid receptor (Homo sapiens) (UniProt P04150); assay: GR-GFP Redistribution (AID 450;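 active means compounds whose dose series gives a full or clear partial fitted curve of increased nuclear translocation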; further: potency means the concentration at half of the fitted maximal effect); settings: U2OS GR-GFP nuclear translocation, laser cytometry, 2 h
[13] = biological target: Ubiquitin carboxyl-terminal hydrolase 1 (Homo sapiens) (UniProt O94782); assay: Inhibitors of USP1/UAF1: Pilot qHTS (AID 504865; active means well fitted curve in the direction sought with a large enough effect; an effect the other way counts as inactive or inconclusive;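 further: rhodamine fluorescence freed from ubiquitin-rhodamine substrate followed over time; top concentration of the series differs between compounds; on the % scale 0 is the no-effect control and ±100 the full control effect; nearly all actives have a fitted effect of over 35% in size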)
Outline: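 In 50mM HEPES pH 7.8 containing 0.5mM EDTA, 1mM TCEP, 0.1 mg/ml BSA and 0.01% Tween-20, 1nM USP1/UAF1 is exposed to compound for 15 min, then Ub-Rho (150nM final) is added and fluorescence is read over time.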

[14] = Confirmation and Secondary Assay for Modulators of Hemoglobin Beta Chain Splicing at IVS2 654 locus (AID 910; active means well fitted curve in the direction sought with a large enough effect; an effect the other way counts as inactive or inconclusive;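 further: HeLa cells stably carrying EGFP split by mutant beta-globin IVS2-654 intron; % of control where 0% means no effect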)
Outline: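 HeLa cells stably expressing EGFP interrupted by β-globin IVS2-654 intron, seeded overnight in Opti-MEM/2% FCS, then treated 2 days at 37 °C. Restored splicing read as total peak GFP intensity per well by laser scanning cytometry (488 nm excitation, 500–520 nm emission); 500 nM antisense PNA as control.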

[15] = Confirmation and Secondary Assay for Modulators of Hemoglobin Beta Chain Splicing at IVS2 705 locus (AID 930; active means well fitted curve in the direction sought with a large enough effect; an effect the other way counts as inactive or inconclusive;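 further: HeLa cells stably expressing the EGFP-705 splicing reporter; GFP fluorescence per well restored by corrected splicing of the IVS2-705 intron in EGFP; % of control where 0% means no effect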)
Outline: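 HeLa IVS2-705 EGFP reporter cells, 500/well, compound 2 d at 37C; correct splicing yields fluorescent EGFP. Control: 500 nM antisense PNA. Read-out: total peak GFP intensity.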

[16] = biological target: Cytochrome P450 2D6 (Homo sapiens) (UniProt P10635); assay: qHTS Assay for Inhibitors and Substrates of Cytochrome P450 2D6 (AID 891; active means well fitted curve in the direction sought with a large enough effect; an effect the other way counts as inactive or inconclusive; further: potency means the concentration at half of the fitted maximal effect; nearly all actives have a fitted effect of over 60% in size)
Outline: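 Human CYP2D6 (5 nM) with 30 uM Luciferin-ME EGE (at Km) in 100 mM KPO4, compound preincubated 10 min, then NADPH regeneration system for 60 min at room temperature. Luciferin read by luminescence; normalized to 1.43 uM quinidine.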

[17] = measured here: cell count channel max response
[18] = measured here: lipid channel max response

Sequence of Cytochrome P450 3A4 (Homo sapiens) (P08684 whole entry, looked up): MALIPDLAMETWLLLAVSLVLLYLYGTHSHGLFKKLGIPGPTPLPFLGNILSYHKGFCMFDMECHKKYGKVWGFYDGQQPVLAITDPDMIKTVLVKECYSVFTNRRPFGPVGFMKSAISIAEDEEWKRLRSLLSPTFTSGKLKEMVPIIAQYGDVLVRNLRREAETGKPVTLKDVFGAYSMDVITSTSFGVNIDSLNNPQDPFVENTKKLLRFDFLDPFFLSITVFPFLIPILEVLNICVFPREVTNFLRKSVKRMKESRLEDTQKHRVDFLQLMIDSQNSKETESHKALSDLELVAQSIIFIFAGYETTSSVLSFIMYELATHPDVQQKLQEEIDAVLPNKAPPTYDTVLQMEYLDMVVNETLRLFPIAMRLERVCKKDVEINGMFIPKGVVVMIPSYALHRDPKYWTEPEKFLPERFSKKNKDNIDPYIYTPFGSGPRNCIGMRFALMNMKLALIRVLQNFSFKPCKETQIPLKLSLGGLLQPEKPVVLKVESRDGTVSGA
Sequence of 3',5'-cyclic-AMP phosphodiesterase 4B (Homo sapiens) (Q07343 whole entry, looked up): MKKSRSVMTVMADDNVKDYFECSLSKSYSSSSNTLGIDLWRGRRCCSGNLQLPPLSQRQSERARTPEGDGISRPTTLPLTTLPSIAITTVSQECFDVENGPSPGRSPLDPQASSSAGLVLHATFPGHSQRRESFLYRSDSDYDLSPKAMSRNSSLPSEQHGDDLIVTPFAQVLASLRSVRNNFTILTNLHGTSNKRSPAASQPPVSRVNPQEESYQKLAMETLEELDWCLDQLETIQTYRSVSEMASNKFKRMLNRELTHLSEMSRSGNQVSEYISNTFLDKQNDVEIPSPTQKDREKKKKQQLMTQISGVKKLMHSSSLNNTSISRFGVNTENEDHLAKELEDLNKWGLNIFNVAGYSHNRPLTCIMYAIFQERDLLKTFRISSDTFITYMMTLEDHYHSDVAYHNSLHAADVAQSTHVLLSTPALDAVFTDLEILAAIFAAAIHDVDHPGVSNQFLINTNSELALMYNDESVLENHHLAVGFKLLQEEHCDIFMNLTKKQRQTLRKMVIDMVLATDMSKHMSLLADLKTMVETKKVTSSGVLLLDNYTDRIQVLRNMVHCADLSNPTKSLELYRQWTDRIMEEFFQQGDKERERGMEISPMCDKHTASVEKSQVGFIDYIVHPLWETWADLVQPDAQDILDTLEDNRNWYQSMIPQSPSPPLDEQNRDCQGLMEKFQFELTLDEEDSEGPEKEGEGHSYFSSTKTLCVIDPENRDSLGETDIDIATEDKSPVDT
Sequence of Cytochrome P450 1A2 (Homo sapiens) (P05177 whole entry, looked up): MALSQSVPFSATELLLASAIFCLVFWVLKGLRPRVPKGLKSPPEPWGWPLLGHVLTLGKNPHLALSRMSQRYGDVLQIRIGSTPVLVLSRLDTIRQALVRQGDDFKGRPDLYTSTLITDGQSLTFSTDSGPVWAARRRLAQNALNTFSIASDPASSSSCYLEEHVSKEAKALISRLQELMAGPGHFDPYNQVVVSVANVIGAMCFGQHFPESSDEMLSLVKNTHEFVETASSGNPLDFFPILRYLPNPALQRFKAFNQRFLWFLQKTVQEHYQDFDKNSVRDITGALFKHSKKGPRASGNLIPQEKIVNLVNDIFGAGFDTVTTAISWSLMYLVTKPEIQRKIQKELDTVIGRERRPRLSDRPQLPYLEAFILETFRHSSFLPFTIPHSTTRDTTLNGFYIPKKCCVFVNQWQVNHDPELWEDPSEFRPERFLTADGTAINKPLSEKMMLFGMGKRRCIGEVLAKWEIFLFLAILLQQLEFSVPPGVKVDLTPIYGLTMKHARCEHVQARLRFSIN
Sequence of Lysosomal acid glucosylceramidase (Homo sapiens) (P04062 whole entry, looked up): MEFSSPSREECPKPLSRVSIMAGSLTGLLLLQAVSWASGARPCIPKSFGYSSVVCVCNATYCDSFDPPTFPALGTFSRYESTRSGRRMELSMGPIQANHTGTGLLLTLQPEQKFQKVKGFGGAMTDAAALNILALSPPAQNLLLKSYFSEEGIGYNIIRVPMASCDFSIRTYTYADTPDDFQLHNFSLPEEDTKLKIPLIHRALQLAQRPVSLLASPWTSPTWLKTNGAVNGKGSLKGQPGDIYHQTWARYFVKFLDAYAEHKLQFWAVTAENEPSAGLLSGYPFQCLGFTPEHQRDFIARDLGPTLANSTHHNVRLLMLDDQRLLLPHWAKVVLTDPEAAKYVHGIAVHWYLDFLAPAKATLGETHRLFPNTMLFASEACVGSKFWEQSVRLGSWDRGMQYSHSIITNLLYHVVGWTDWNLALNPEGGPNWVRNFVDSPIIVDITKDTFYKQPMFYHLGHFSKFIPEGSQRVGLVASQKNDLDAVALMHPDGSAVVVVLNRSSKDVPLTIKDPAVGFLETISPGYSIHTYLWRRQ
Sequence of Glucocorticoid receptor (Homo sapiens) (P04150 whole entry, looked up, the tested form may be a part): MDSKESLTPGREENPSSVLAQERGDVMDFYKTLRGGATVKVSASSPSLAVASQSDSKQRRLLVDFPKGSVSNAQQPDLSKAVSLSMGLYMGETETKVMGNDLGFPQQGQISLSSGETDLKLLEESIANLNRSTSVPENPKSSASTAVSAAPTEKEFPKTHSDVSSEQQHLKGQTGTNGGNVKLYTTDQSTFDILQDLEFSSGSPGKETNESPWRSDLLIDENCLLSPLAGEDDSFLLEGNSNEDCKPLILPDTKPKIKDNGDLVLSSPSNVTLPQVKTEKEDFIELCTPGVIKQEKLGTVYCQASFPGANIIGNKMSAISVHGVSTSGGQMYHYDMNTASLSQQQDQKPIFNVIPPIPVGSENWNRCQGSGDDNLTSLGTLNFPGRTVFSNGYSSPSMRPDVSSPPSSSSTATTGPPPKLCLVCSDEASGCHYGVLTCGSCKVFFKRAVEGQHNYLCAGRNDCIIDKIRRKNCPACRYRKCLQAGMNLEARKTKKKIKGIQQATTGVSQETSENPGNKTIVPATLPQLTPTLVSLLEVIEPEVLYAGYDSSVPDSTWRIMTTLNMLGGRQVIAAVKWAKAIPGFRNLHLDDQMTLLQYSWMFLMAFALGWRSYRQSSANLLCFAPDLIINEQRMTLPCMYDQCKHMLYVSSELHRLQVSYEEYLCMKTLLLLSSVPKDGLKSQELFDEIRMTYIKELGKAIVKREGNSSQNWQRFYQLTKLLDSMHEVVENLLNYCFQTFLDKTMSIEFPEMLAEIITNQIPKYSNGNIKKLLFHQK
Sequence of Ubiquitin carboxyl-terminal hydrolase 1 (Homo sapiens) (O94782 whole entry, looked up): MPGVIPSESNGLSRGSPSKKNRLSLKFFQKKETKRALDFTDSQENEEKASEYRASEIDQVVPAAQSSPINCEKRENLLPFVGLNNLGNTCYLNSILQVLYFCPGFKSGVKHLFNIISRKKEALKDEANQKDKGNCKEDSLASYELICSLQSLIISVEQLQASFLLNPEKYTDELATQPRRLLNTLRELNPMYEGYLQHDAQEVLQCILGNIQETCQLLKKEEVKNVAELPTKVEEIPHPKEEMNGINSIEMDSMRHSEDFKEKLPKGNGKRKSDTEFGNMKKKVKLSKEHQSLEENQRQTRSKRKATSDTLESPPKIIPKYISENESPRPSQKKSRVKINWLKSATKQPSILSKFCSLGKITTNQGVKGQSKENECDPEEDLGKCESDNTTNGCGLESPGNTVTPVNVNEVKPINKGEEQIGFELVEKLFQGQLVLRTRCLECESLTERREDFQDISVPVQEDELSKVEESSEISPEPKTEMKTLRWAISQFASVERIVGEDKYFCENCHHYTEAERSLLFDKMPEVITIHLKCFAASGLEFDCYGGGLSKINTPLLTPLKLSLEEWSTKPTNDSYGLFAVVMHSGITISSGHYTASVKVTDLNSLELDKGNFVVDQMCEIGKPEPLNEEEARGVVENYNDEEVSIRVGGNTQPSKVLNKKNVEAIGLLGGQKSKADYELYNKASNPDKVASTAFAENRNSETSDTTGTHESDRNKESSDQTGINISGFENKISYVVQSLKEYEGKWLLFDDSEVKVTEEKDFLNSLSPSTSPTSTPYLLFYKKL
Sequence of Cytochrome P450 2D6 (Homo sapiens) (P10635 whole entry, looked up): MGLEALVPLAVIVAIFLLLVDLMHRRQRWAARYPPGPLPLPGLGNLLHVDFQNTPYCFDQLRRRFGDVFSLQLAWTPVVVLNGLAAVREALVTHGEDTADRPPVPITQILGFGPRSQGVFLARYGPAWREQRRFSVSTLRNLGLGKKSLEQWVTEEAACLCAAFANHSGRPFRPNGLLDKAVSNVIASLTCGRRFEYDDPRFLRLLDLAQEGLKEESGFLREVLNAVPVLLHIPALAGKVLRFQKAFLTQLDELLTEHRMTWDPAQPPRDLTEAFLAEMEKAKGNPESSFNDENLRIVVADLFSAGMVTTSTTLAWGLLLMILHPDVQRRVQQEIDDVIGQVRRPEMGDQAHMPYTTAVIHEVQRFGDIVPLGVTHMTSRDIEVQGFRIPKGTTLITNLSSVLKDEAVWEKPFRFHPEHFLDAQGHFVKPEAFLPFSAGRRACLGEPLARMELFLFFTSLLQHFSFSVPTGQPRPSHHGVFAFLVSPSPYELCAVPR

| Structure (SMILES) | activity change, negative = inhibition [1] | Potency [2] | activity change, negative = inhibition [3] | activity, negative = inhibition [4] | Potency [5] | outcome [6] | Potency [7] | activity change, negative = inhibition [8] | max response [8, 17] [%] | max response [8, 18] [%] | Potency [9] | Potency [10] | Potency [11] | Potency [12] | Potency [13] | outcome [14] | outcome [15] | Potency [16] |
| --- | --- | --- | --- | --- | --- | --- | --- | --- | --- | --- | --- | --- | --- | --- | --- | --- | --- | --- |
| CN1CC[C@@]2(CCCN(C(=O)c3cccc(F)c3)C2)C1 | -5.96% (inactive) | inactive | -2.53% (inactive) | -8.35% (inactive) | > 46 µM (inactive) | inactive | inactive | 3.45% (inactive) | 3.46 | 12.3 | inactive | – | – | – | – | – | – | – |
| CS(=O)(=O)N1CCC[C@@]2(CCN(Cc3ccccc3)C2)C1 | 0.761% (inactive) | – | 1.85% (inactive) | 23.6% (inactive) | > 46 µM (inactive) | inactive | inactive | 2.55% (inactive) | 2.42 | 7.6 | inactive | > 11.4 µM (inactive) | – | – | – | – | – | – |
| COc1ccc(NC(=O)N2CC[C@@]3(CCCN(C(=O)c4ccc(OC)cc4)C3)C2)cc1 | 5.18% (inactive) | 25.1 µM (active) | – | 2.5% (inactive) | – | inactive | inactive | 3.11% (inactive) | 22 | 26.4 | inactive | > 11.4 µM (inactive) | inactive | – | – | – | – | – |
| CS(=O)(=O)N1CCC2(CC1)CN(C(=O)Nc1ccccc1)C2 | -5.74% (inactive) | inactive | 11.2% (inactive) | 8.65% (inactive) | > 46 µM (inactive) | inactive | inactive | 4.59% (inactive) | 6.27 | 16.7 | inactive | – | – | – | – | – | – | – |
| N#Cc1ccccc1-c1nc(NCCN2CCOCC2)c2ccccc2n1 | 1.04% (inactive) | – | -3.19% (inactive) | 2.02% (inactive) | > 46 µM (inactive) | inactive | inactive | 4.61% (inactive) | 14.8 | 18.6 | inactive | > 11.4 µM (inactive) | – | > 46 µM (inactive) | inactive | – | – | – |
| CC(C)NC(=O)N1CC[C@@]2(CCCN(C(=O)c3csnn3)C2)C1 | 8.93% (inactive) | inactive | – | 10.6% (inactive) | > 46 µM (inactive) | inactive | inactive | -0.319% (inactive) | 4.92 | 7.3 | inactive | > 11.4 µM (inactive) | inactive | – | – | – | – | – |
| O=C(Nc1ccccc1)N1CC2(CCN(C(=O)c3cccc(F)c3)CC2)C1 | 13.2% (inactive) | – | 14.3% (inactive) | 0.524% (inactive) | > 46 µM (inactive) | inactive | inactive | 5.53% (inactive) | 9.88 | 20.2 | inactive | > 11.4 µM (inactive) | – | – | – | – | – | – |
| COCC(=O)N1CCC[C@@]2(CCN(C(=O)Nc3ccc(OC)cc3)C2)C1 | -7.62% (inactive) | inactive | – | 6.35% (inactive) | > 46 µM (inactive) | inactive | inactive | 0.357% (inactive) | 1.93 | 5.76 | inactive | > 11.4 µM (inactive) | – | – | – | – | – | – |
| CN(C)c1ccc(-c2nc(N(C)Cc3ccco3)c3ccccc3n2)cc1 | 25.1% (inactive) | 0.631 µM (active) | – | 26.1% (inactive) | > 46 µM (inactive) | inactive | inactive | 10.8% (inactive) | 0.88 | 11.3 | inactive | 6.72 µM (active) | inactive | > 46 µM (inactive) | – | inactive | inactive | – |
| c1ccc(-c2ccc(N3CC4(CCNCC4)C3)cc2)cc1 | 5.34% (inactive) | 15.8 µM (active) | – | 4.95% (inactive) | > 46 µM (inactive) | – | inactive | -2.41% (inactive) | -25 | -25.6 | inactive | > 11.4 µM (inactive) | – | – | – | – | – | – |
| O=C(c1ccco1)N1CCC2(CC1)CN(Cc1cc(C(F)(F)F)cc(C(F)(F)F)c1)C2 | 5.99% (inactive) | inactive | – | 2.41% (inactive) | > 46 µM (inactive) | inactive | inactive | -5.85% (inactive) | 13.1 | 7.42 | inactive | > 11.4 µM (inactive) | – | – | – | – | – | 6.31 µM (active) |
| COc1ccc(-n2c(=O)cnc3cnc(Oc4ccccc4)nc32)cc1 | -8.13% (inactive) | 15.8 µM (active) | 2.58% (inactive) | -13.1% (inactive) | > 46 µM (inactive) | inactive | inactive | 1.98% (inactive) | 3.82 | 6.57 | inactive | – | inactive | > 9.22 µM (inactive) | – | – | – | – |
| CC(=O)N1CCC[C@@]2(CCN(Cc3cc(C(F)(F)F)cc(C(F)(F)F)c3)C2)C1 | -5.47% (inactive) | – | 20.4% (inactive) | -6.41% (inactive) | > 46 µM (inactive) | – | inactive | 5.56% (inactive) | 8.88 | 18.9 | inactive | > 11.4 µM (inactive) | – | – | – | – | – | – |
| O=C(c1ccco1)N1CCC2(CC1)CCN(c1ncccn1)CC2 | -7.74% (inactive) | – | – | -7.06% (inactive) | > 46 µM (inactive) | inactive | inactive | 5.72% (inactive) | 9.29 | 18.4 | inactive | > 11.4 µM (inactive) | – | – | – | – | – | – |
